Test systems include SR leukemia; RPMI-8226 leukemia; OVCAR-8 ovarian; OVCAR-5 ovarian; OVCAR-4 ovarian; SK-OV-3 ovarian; IGROV1 ovarian; OVCAR-3 ovarian; HS 578T breast; NCI/ADR-RES ovarian.
Holding throughout (test): NCI-60 one-dose screen, 48 h (100 = growth as untreated, 0 = no growth, -100 = all killed)
Holding throughout (details): 10 µM unless noted

The panel holds about 83,000 compounds, 20% with a hit somewhere; the sample as a whole holds those more often.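 How to read the values: 0–100, growth inhibition (40 = 60% inhibited); 0, no net growth; -100 to 0, cell death (-40 = 40% of starting cells died; -100 = all dead).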 A number with no mark means an inactive call. Active and inactive are the calls of the source. How the source made its calls: active means growth percent below 10; inactive means the rest.

`CCN(CC)CCNCC(=O)Oc1ccc(/C=C/C(=O)CC(=O)/C=C/c2ccc(OC(=O)CNCCN(CC)CC)c(OC)c2)cc1OC`: the growth in the assay with SR leukemia was -1.72% (active); in the assay with RPMI-8226 leukemia, -46.2% (active); in the assay with OVCAR-8 ovarian, 3.99% (active); with OVCAR-5 ovarian, 36.6%; in the assay with OVCAR-4 ovarian it was 44.3%; in the assay on SK-OV-3 ovarian, 27.3%. For the same compound, the growth with IGROV1 ovarian was -24.5% (active); in the assay with OVCAR-3 ovarian, 13.3%; with HS 578T breast, -3.97% (active); in the assay with NCI/ADR-RES ovarian, 71.6%.

Turning to `COc1ccc2c(c1)c(CC(=O)[Se]C)c(C)n2C(=O)c1ccc(Cl)cc1`, the growth with SR leukemia is 13.4%; with RPMI-8226 leukemia it was 62.6%; with OVCAR-8 ovarian it was -46.9% (active); in the assay with OVCAR-5 ovarian, 36.8%; in the assay on OVCAR-4 ovarian, 37.2%; with SK-OV-3 ovarian it was 40.7%. Further, the growth in the assay on IGROV1 ovarian was -3.14% (active); in the assay with OVCAR-3 ovarian, -12.4% (active); with HS 578T breast it was 8.49% (active); with NCI/ADR-RES ovarian it was 3.71% (active).

On to `C[C@H]1O[C@@H](O[C@H]2[C@@H](O)C[C@H](O[C@H]3[C@@H](O)C[C@H](O[C@H]4CC[C@]5(C)C6CC[C@]7(C)[C@@H](C8=CC(=O)OC8)CC[C@]7(O)C6CC[C@@H]5C4)O[C@@H]3C)O[C@@H]2C)C[C@H](O)[C@@H]1O` (some centres undefined), for which the growth in the assay with SR leukemia is -32.7% (active); in the assay on RPMI-8226 leukemia, -18.8% (active); with OVCAR-8 ovarian, -79.1% (active); in the assay with OVCAR-5 ovarian it was -100% (active); in the assay on OVCAR-4 ovarian it was -51.4% (active); with SK-OV-3 ovarian, -92.5% (active). For the same compound, the growth in the assay on IGROV1 ovarian was -38.8% (active); with OVCAR-3 ovarian it was -100% (active); in the assay with HS 578T breast, -1.73% (active); in the assay on NCI/ADR-RES ovarian, -79.2% (active).

Consider `COc1cc(Cl)cc(-c2nn(-c3cccc(NC(=O)c4cc(C(F)(F)F)cc(C(F)(F)F)c4)c3)cc2-c2ccncc2)c1`, for which the growth in the assay on SR leukemia is 41%; in the assay with RPMI-8226 leukemia, 43.6%; in the assay with OVCAR-8 ovarian, 55.4%; in the assay with OVCAR-5 ovarian, 83%; in the assay on OVCAR-4 ovarian, 72.1%; with SK-OV-3 ovarian, 83.4%. Also, the results for the growth with IGROV1 ovarian, in the assay with OVCAR-3 ovarian and in the assay with HS 578T breast were 100%, 25.5% and 81.1%, respectively.

Regarding `COc1ccc(-n2cnc3cc(C(=O)N4CCCCC4)ccc32)cc1`, the growth in the assay on SR leukemia is 94.9%; with RPMI-8226 leukemia it was 101%; in the assay on OVCAR-8 ovarian, 100%; in the assay with OVCAR-5 ovarian it was 93.1%; in the assay on OVCAR-4 ovarian it was 100%; in the assay on SK-OV-3 ovarian, 99.5%. The growth in the assay with IGROV1 ovarian is 112%; with OVCAR-3 ovarian it was 108%; with HS 578T breast, 100%; with NCI/ADR-RES ovarian, 107%.

In the case of `COc1ccc(-c2nc3sc4c(c3c(=O)[nH]2)CCCCCC4)cc1`, the growth in the assay with SR leukemia is 27.9%; with RPMI-8226 leukemia it was 72%; in the assay with OVCAR-8 ovarian, 70.7%; in the assay with OVCAR-5 ovarian, 83.8%; in the assay on OVCAR-4 ovarian, 50.4%; in the assay with SK-OV-3 ovarian it was 48%. Moreover, the growth was 63.1% in the assay on IGROV1 ovarian, 44.2% in the assay with OVCAR-3 ovarian, 58.4% in the assay on HS 578T breast and 51.2% with NCI/ADR-RES ovarian.

On to `Clc1ccc2[nH]cc(-c3cncn3CCc3ccccc3)c2c1`, for which the growth in the assay with SR leukemia is 41%; with RPMI-8226 leukemia it was 22.6%; in the assay with OVCAR-8 ovarian, 32.9%; in the assay with OVCAR-5 ovarian, 74.7%; in the assay on OVCAR-4 ovarian, 14.2%; in the assay on SK-OV-3 ovarian it was 41.1%. In addition, the growth in the assay with IGROV1 ovarian is 69.3%; with OVCAR-3 ovarian it was 55.4%; in the assay on HS 578T breast it was 51.3%; with NCI/ADR-RES ovarian it was 51.1%.

As for `CC(=O)c1nn(-c2ccccc2)c(=Nc2ccccc2)cc1C`, the growth in the assay with SR leukemia was 99.3%; in the assay with RPMI-8226 leukemia, 100%; with OVCAR-8 ovarian, 96.7%; with OVCAR-5 ovarian it was 90.5%; in the assay with OVCAR-4 ovarian, 96.9%; with SK-OV-3 ovarian it was 108%. Further, the figures for the growth in the assay with IGROV1 ovarian, in the assay with OVCAR-3 ovarian and in the assay with HS 578T breast were 106%, 113% and 114%, respectively.

As for `N/C(=N\C(N)=N\c1nc2ccccc2s1)c1ccnc(Cl)c1`, the growth in the assay with SR leukemia is 18.9%; with RPMI-8226 leukemia it was 15.2%; in the assay on OVCAR-8 ovarian, 39.5%; with OVCAR-5 ovarian, 57.9%; with OVCAR-4 ovarian, 79.1%; in the assay on SK-OV-3 ovarian, 48.5%. The growth is 37.2% in the assay with IGROV1 ovarian, 4.62% (active) in the assay on OVCAR-3 ovarian and 25.7% in the assay with HS 578T breast.

In the case of `COc1ccc(-c2cc(-c3nnc(SCC(=O)Nc4ccc(C(C)=O)cc4)n3-c3ccccc3)c3ccccc3n2)cc1OC`, the growth with SR leukemia is 121%; with RPMI-8226 leukemia it was 105%; in the assay on OVCAR-8 ovarian, 104%; with OVCAR-5 ovarian it was 106%; in the assay on OVCAR-4 ovarian it was 106%; in the assay with SK-OV-3 ovarian, 81.6%. The growth with IGROV1 ovarian was 105%; in the assay on OVCAR-3 ovarian it was 96.8%; with HS 578T breast, 108%.

`N#Cc1c(-c2ccc(F)cc2)n2c(nc1=O)SC(=O)C2=O`: the growth in the assay on SR leukemia is 91.3%; in the assay on RPMI-8226 leukemia, 76.8%; with OVCAR-8 ovarian, 98%; with OVCAR-5 ovarian, 110%; in the assay on OVCAR-4 ovarian, 100%; with SK-OV-3 ovarian it was 115%. In addition, the growth is 108% with IGROV1 ovarian, 123% with OVCAR-3 ovarian, 104% with HS 578T breast and 94.5% with NCI/ADR-RES ovarian.

Turning to `COC(=O)C1=CCC(n2cnc3c(N)ncnc32)O1` (centres undefined), the growth was 102% in the assay on SR leukemia; 118% with RPMI-8226 leukemia; 96.3% in the assay on OVCAR-8 ovarian; 109% with OVCAR-5 ovarian; 106% in the assay on OVCAR-4 ovarian; 108% with SK-OV-3 ovarian. Besides, the growth in the assay on IGROV1 ovarian was 109%; with OVCAR-3 ovarian, 106%; in the assay with HS 578T breast, 110%; in the assay with NCI/ADR-RES ovarian it was 95.4%.

`COc1cc(C(=O)/C=C/c2cccc(Nc3ccnc4cc(Cl)ccc34)c2)cc(OC)c1OC`: the growth is -18.7% (active) in the assay with SR leukemia; -15.9% (active) in the assay with RPMI-8226 leukemia; -41% (active) in the assay with OVCAR-8 ovarian; -35.8% (active) in the assay with OVCAR-5 ovarian; -39.5% (active) with OVCAR-4 ovarian; 20.3% with SK-OV-3 ovarian. Besides, the growth with IGROV1 ovarian is -54% (active); in the assay on OVCAR-3 ovarian, -51.4% (active).

As for `COc1cc(-c2nc3sc4c(c3c(=O)[nH]2)CCCCCC4)cc(OC)c1OC`, the growth with SR leukemia is 15.5%; with RPMI-8226 leukemia, 7.95% (active); with OVCAR-8 ovarian it was 25.2%; with OVCAR-5 ovarian, 37.8%; in the assay on OVCAR-4 ovarian, 61.6%; in the assay on SK-OV-3 ovarian it was 14.2%. The growth is 34.5% in the assay with IGROV1 ovarian, -3.03% (active) with OVCAR-3 ovarian, 5.2% (active) in the assay on HS 578T breast and -6.9% (active) with NCI/ADR-RES ovarian.

The values above are taken from PubChem BioAssay (NCI).
